This note sets out measurements from PubChem BioAssay AID434959 (Broad Institute, 2010).

The campaign covered roughly 30,000 compounds. About 110 (0.37%) were called active. The sample holds actives, similar compounds and a random draw of the others, so the mix is not that of the screen.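 How the source made its calls: active means delta delta Cp rounded down to an integer at or above 3, about 3 SD of DMSO wells; inactive means the rest.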

The assay in a line: YB-1 transcript reduction by qRT-PCR – cell-based, fluorescence, primary screen (AID 434959).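 Further: higher means less YB-1 transcript or more CDIP transcript relative to DMSO.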 The settings on record: U2OS, qRT-PCR YB-1 vs CDIP delta delta Cp, 16 h; stronger effect = higher value; zero = DMSO, each unit about twofold. (Real-time PCR tracks product formation cycle by cycle.)
For `C[C@@H]1CN([C@@H](C)CO)C(=O)c2cccc(NC(=O)Nc3cccc4ccccc34)c2O[C@@H]1CN(C)CC1CC1`, the delta Cp (YB-1 minus CDIP) is 0.192 (inactive).
The value for `C[C@H](CO)N1C[C@H](C)[C@@H](CN(C)Cc2ccc(C(F)(F)F)cc2)Oc2ccc(NC(=O)CCC(F)(F)F)cc2C1=O` was -0.124 (inactive); that for `CC(C)NC(=O)N(C)C[C@H]1Oc2ccc(NC(=O)CCCCCC(=O)Nc3ccccc3N)cc2CC(=O)N([C@@H](C)CO)C[C@H]1C` was 0.0201 (inactive); that for `Cc1noc(C)c1NC(=O)Nc1ccc2c(c1)C(=O)N([C@@H](C)CO)C[C@@H](C)[C@H](CN(C)C(=O)NC(C)C)O2` was -0.101 (inactive).
Under `C[C@H]1CN([C@@H](C)CO)C(=O)Cc2cc(NC(=O)Cn3cnnn3)ccc2O[C@H]1CN(C)Cc1ccc(C(=O)O)cc1` stands -0.00589 (inactive); under `C[C@H]1CN([C@@H](C)CO)C(=O)Cc2cc(NS(C)(=O)=O)ccc2O[C@@H]1CN(C)S(=O)(=O)c1ccc(Cl)cc1`, 0.259 (inactive).
Under `C=C(CC/C=C(\C)C(=O)O)C1(O)CC=C(C)CC1` (stereo unspecified) stands -0.182 (inactive); under `C[C@@H]1CN([C@@H](C)CO)C(=O)CCCn2nncc2CO[C@H]1CN(C)C(=O)Nc1ccc(C(F)(F)F)cc1`, -0.177 (inactive).
For `O=C(/C=C/c1ccccc1)c1ccc(O[C@@H]2O[C@H](CO)[C@@H](O)[C@H](O)[C@H]2O)cc1O`, the delta Cp (YB-1 minus CDIP) was 0.0338 (inactive).
Turning to `COc1cc(/C=N\NC(=O)CCCCCCC(=O)NO)c(Br)cc1O`, the delta Cp (YB-1 minus CDIP) was -0.218 (inactive).
Under `Cc1ccc(S(=O)(=O)Nc2ccc3c(c2)C(=O)N([C@@H](C)CO)C[C@@H](C)[C@H](CN(C)CC2CC2)O3)cc1` stands -0.0524 (inactive).
Regarding `COc1ccc(S(=O)(=O)Nc2ccc3c(c2)CC(=O)N([C@H](C)CO)C[C@@H](C)[C@@H](CN(C)S(=O)(=O)c2ccc(F)cc2)O3)cc1`, the delta Cp (YB-1 minus CDIP) is 0.215 (inactive).
The value for `Cc1ccc(-c2cn3c4c(sc3n2)CCCC4)cc1` was 0.773 (inactive); that for `CC(C)NC(=O)Nc1ccc2c(c1)CC(=O)N([C@H](C)CO)C[C@@H](C)[C@H](CN(C)S(=O)(=O)c1ccccc1)O2` was 0.113 (inactive); that for `CNC[C@@H]1Oc2ncc(-c3ccc(F)cc3)cc2C(=O)N([C@H](C)CO)C[C@@H]1C` was -0.148 (inactive).
The value for `Cc1ccc(S(=O)(=O)Nc2cccc3c2O[C@@H](CN(C)S(=O)(=O)c2cccs2)[C@@H](C)CN([C@@H](C)CO)C3=O)cc1` was -0.365 (inactive); that for `Oc1cc2c(cc1O)CN(C(=S)NCCc1ccc(Cl)cc1)CCC2` was 0.367 (inactive); that for `C[C@@H]1CN([C@@H](C)CO)C(=O)CCCn2cc(nn2)CO[C@H]1CN(C)Cc1cccc2c1OCCCO2` was -0.151 (inactive).
The value for `COc1ccc(-c2cnc3c(c2)C(=O)N([C@H](C)CO)C[C@H](C)[C@H](CN(C)S(=O)(=O)c2ccccc2)O3)cc1` was 0.828 (inactive); that for `O=C(O)CCC(=O)N(Cc1ccccc1)Cc1cn(-c2ccccc2)nc1-c1cccnc1` was -0.539 (inactive).
For `O=C(CCCCCCC(=O)Nc1ccccc1O)N/N=C/c1ccc(C(F)(F)F)cc1`, the delta Cp (YB-1 minus CDIP) is -0.34 (inactive).
Under `COC(=O)C1=C(C)NC2=C(C(=O)CC(C)(C)C2)C1c1ccncc1` (stereo unspecified) stands -0.233 (inactive); under `C[C@@H]1CN([C@@H](C)CO)C(=O)c2cccc(NC(=O)Nc3ccc4c(c3)OCO4)c2O[C@H]1CN(C)C(=O)Nc1cccc2ccccc12`, 0.0736 (inactive); under `Cc1noc(C)c1S(=O)(=O)Nc1ccc2c(c1)CC(=O)N([C@H](C)CO)C[C@@H](C)[C@@H](CN(C)Cc1ccncc1)O2`, -0.237 (inactive).
Take `COc1ccc(NC(=O)Nc2cccc3c2O[C@H](CN(C)Cc2ccncc2)[C@@H](C)CN([C@@H](C)CO)C3=O)cc1`: the delta Cp (YB-1 minus CDIP) was -0.239 (inactive).
Under `COc1ccc(S(=O)(=O)N(C)C[C@H]2Oc3c(NC(=O)NC4CCCCC4)cccc3C(=O)N([C@@H](C)CO)C[C@@H]2C)cc1` stands -0.0504 (inactive); under `C[C@]12C=CC(=O)C=C1CC[C@@H]1[C@@H]2C(=O)C[C@@]2(C)[C@H]1CC[C@]2(O)C(=O)CO`, 1.09 (inactive); under `Cc1ccc(/C=N/NC(=O)CCCCCCC(=O)O)o1`, -0.127 (inactive).
The value for `Cc1noc(C)c1S(=O)(=O)N(C)C[C@H]1OCCCC[C@@H](C)Oc2ccc(NC(=O)C3CCCCC3)cc2C(=O)N([C@H](C)CO)C[C@@H]1C` was 0.386 (inactive).
For `C[C@H]1CN([C@@H](C)CO)C(=O)Cc2cc(NS(=O)(=O)c3cccs3)ccc2O[C@H]1CN(C)Cc1ccncc1`, the delta Cp (YB-1 minus CDIP) was 0.635 (inactive).
Under `Cc1noc(C)c1NC(=O)Nc1ccc2c(c1)C(=O)N([C@H](C)CO)C[C@H](C)[C@H](CN(C)Cc1ccc(-c3ccccc3)cc1)O2` stands 0.364 (inactive); under `Cc1cc(C(=O)Nc2cccc3c2O[C@@H](CN(C)Cc2ccc(C(=O)O)cc2)[C@H](C)CN([C@@H](C)CO)C3=O)n(C)n1`, -0.416 (inactive).
The value for `C[C@H](CO)N1C[C@H](C)[C@H](CN(C)C(=O)Nc2ccc(C(F)(F)F)cc2)Oc2ccc(N(C)C)cc2CC1=O` was 0.00881 (inactive); that for `C[C@@H]1CN([C@@H](C)CO)C(=O)Cc2cc(NC(=O)C3CC3)ccc2O[C@@H]1CN(C)S(C)(=O)=O` was 0.012 (inactive); that for `C[C@@H]1CN([C@H](C)CO)C(=O)c2cccc(NC(=O)C3CCCCC3)c2O[C@@H]1CN(C)C(=O)NC1CCCCC1` was 0.413 (inactive).
For `C[C@H](CO)N1C[C@H](C)[C@H](CN(C)C(=O)Nc2ccccc2)Oc2ccc(NC(=O)CCN3CCOCC3)cc2CC1=O`, the delta Cp (YB-1 minus CDIP) was -0.228 (inactive).
Under `C[C@H](CO)N1C[C@H](C)[C@@H](CN(C)Cc2ccc(Oc3ccccc3)cc2)OCc2cn(nn2)CCCC1=O` stands -0.14 (inactive); under `Cc1ccc(C(=O)c2coc3ccc(O)c(CN(C)C)c23)cc1`, 0.308 (inactive); under `C[C@H](CO)N1C[C@H](C)[C@H](CN(C)S(C)(=O)=O)Oc2ncc(C#CCN(C)C)cc2C1=O`, 0.217 (inactive).
`CC(C)(C)OC(=O)Nc1cccc(/C=N/NC(=O)CCCCCC(=O)Nc2ccccc2O)c1`: the delta Cp (YB-1 minus CDIP) was -0.601 (inactive).
The value for `O=C(CCCCC(=O)N/N=C/c1ccc(C(F)(F)F)cc1)NO` was 0.349 (inactive); that for `Cc1noc(C)c1S(=O)(=O)N(C)C[C@H]1OCc2cn(nn2)CCCC(=O)N([C@H](C)CO)C[C@H]1C` was 0.0461 (inactive).
Under `CN1C(=O)C(Cc2ccccc2)(Cc2ccccc2)c2ccccc21` stands -0.307 (inactive); under `C[C@H]1CN([C@@H](C)CO)C(=O)CCCn2cc(nn2)CO[C@H]1CN(C)C(=O)Nc1ccc(F)cc1`, -0.241 (inactive); under `Cc1ccc(S(=O)(=O)N(C)C[C@H]2Oc3c(NC(=O)c4ccc(-c5nccs5)cc4)cccc3C(=O)N([C@H](C)CO)C[C@H]2C)cc1`, -0.182 (inactive).
The value for `C[C@H](CO)N1C[C@H](C)[C@H](CN(C)S(=O)(=O)c2cccs2)Oc2ccc(NS(=O)(=O)c3ccccc3)cc2C1=O` was -0.379 (inactive).
Consider `C[C@H](CO)N1C[C@H](C)[C@H](CN(C)CC2CCCCC2)Oc2ccc(NC(=O)CCN3CCOCC3)cc2CC1=O`, for which the delta Cp (YB-1 minus CDIP) was 0.315 (inactive).
The value for `CC1(C)CC(=O)c2ccc(O)cc2O1` was 1.96 (inactive); that for `COC(=O)CCCCCCC(=O)N/N=C/c1ccc(O)c(O)c1O` was -0.105 (inactive); that for `CC(C)(C)C(=O)CSc1nc2ccccc2c(=O)n1CC1CC1` was -0.316 (inactive).
Under `C=CC(C)(O)CCC1(C)C2=C(C(OC(C)=O)C(OC(C)=O)C1C)C(C)(C)CCC2` (stereo unspecified) stands -0.399 (inactive).
The value for `Cc1ccc(S(=O)(=O)N(C)C[C@@H]2OCCCC[C@@H](C)Oc3ccc(NS(=O)(=O)c4ccccc4)cc3C(=O)N([C@H](C)CO)C[C@@H]2C)cc1` was -0.0955 (inactive); that for `C[C@H](CO)N1C[C@H](C)[C@H](CN(C)S(=O)(=O)c2ccccc2C#N)OCc2cn(nn2)CCCC1=O` was -0.329 (inactive); that for `C[C@H]1CN([C@@H](C)CO)C(=O)c2cc(NC(=O)Cc3cn(C)c4ccccc34)ccc2O[C@H]1CN(C)CC1CCCCC1` was -0.873 (inactive).
Turning to `C[C@@H]1CCCCO[C@H](CN(C)C(=O)Nc2cccc3ccccc23)[C@@H](C)CN([C@H](C)CO)C(=O)c2cc(NC(=O)Nc3ccc4c(c3)OCO4)ccc2O1`, the delta Cp (YB-1 minus CDIP) is 0.427 (inactive).
Under `C[C@H](CO)N1C[C@H](C)[C@H](CN(C)S(=O)(=O)c2ccccc2)Oc2c(NC(=O)CCCCCC(=O)Nc3ccccc3N)cccc2C1=O` stands 0.187 (inactive); under `CCc1c(C)n([O-])c2c([n+]1=O)CCCCC2`, 6.44 (active); under `COc1ccc(NC(=O)N(C)C[C@@H]2Oc3ccc(NS(=O)(=O)c4ccc(OC)cc4)cc3CC(=O)N([C@H](C)CO)C[C@H]2C)cc1`, -0.353 (inactive).
Under `C[C@@H]1CN([C@H](C)CO)C(=O)Cc2cc(NS(=O)(=O)c3ccc(F)cc3)ccc2O[C@@H]1CN(C)S(=O)(=O)c1ccc(F)cc1` stands -0.0534 (inactive); under `COC(=O)C1=C(N)Oc2cc(C)oc(=O)c2C1c1cccnc1` (stereo unspecified), -0.311 (inactive).
Under `C[C@@H]1CN([C@H](C)CO)C(=O)CCCn2cc(nn2)CO[C@@H]1CN(C)C(=O)Nc1ccc(-c2cccs2)cc1` stands -0.273 (inactive).
